Experimental findings from the supplement of paper PMC10981050 are described below.

For orientation: cell viability means a read-out of living cells in per cent, often relative to untreated cells.

This assay concerns MOLM14. The assay is described as follows: cell viability relative to vehicle control; higher = less cytotoxic. To be noted: 10 µM; SRSF2 genotype: SRSF2 wt/wt. In a few lines: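 Each screen used CRISPR-edited mutant and wild-type clones from four leukaemia lines. Compounds were acoustically dispensed at a single 10 µM dose, and CellTiter-Glo luminescence was read after 48 h with the supernatant first removed. Viability was analysed in Genedata Screener and given as percent of the on-plate vehicle control.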
Take `Cc1cc(C)c(-c2csc(NC(=O)c3ccccc3)n2)c(C)c1`: the cell viability is 40.5%.
On to `O=C(/C=C/c1ccc(O[C@@H]2O[C@H](CO)[C@@H](O)[C@H](O)[C@H]2O)cc1)c1ccc(O)cc1O` [Isoliquiritin], for which the cell viability turned out to be 87.6%.
On to `COc1ccc(-c2oc3c(CC=C(C)C)c(O)cc(O)c3c(=O)c2O[C@@H]2O[C@@H](C)[C@H](O)[C@@H](O)[C@H]2O)cc1` [Baohuoside I], for which the cell viability was determined as 88.5%.
The result for `CCCCCCCCCC(=O)N[C@@H](Cc1c[nH]c2ccccc12)C(=O)N[C@H](CC(N)=O)C(=O)N[C@@H](CC(=O)O)C(=O)N[C@@H]1C(=O)NCC(=O)N[C@@H](CCCN)C(=O)N[C@@H](CC(=O)O)C(=O)N[C@H](C)C(=O)N[C@@H](CC(=O)O)C(=O)NCC(=O)N[C@H](CO)C(=O)N[C@@H]([C@H](C)CC(=O)O)C(=O)N[C@@H](CC(=O)c2ccccc2N)C(=O)O[C@@H]1C` [Daptomycin] reads 96.5%; that for `c1ccc2occc2c1` [2,3-Benzofuran], 105%.
Regarding `O=C(O)CC(C(=O)O)n1c(O)c(C2=c3cc(Br)ccc3=NC2=O)sc1=S` (centres undefined), the cell viability worked out at 89.4%.
As for `CCN1CCN(c2cc3c(cc2F)c(=O)c(C(=O)O)cn3C2CC2)CC1` [Enrofloxacin], the cell viability was 111%.
`COc1ccc2c(c1O)-c1c(O)c(OC)cc3c1[C@H](C2)[N+](C)(C)CC3` [Magnoflorine]: the cell viability is 100%.
The result for `CC(=O)OCC(=O)[C@@]1(O)CC[C@H]2[C@@H]3CCC4=CC(=O)CC[C@]4(C)[C@@]3(F)[C@@H](O)C[C@@]21C` [Fludrocortisone acetate] reads 102%.
